Source: PubChem (several laboratories)
Sampled rows, rich in hits. Any-hit rate of the full collection: about 3%.
Peg3 promoter = Peg3 promoter-driven luciferase inhibitors, primary screen, cell-based, HeLa, luciferase luminescence; 360,000 tested, 1.7% active; inhibition, % at 20 µM; HeLa PEG-Prom luciferase reporter, overnight; AID 588405, 2011;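 active means inhibition of at least 50% at 20 µM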
Shn3 inh set2 = reduction of Shn3 3'UTR firefly luciferase signal, primary screen, Schnurri-3 inhibitor project, cell-based, Clone20 osteoblasts, set 2. Clone20 osteoblast Shn3 3'UTR firefly luciferase, 24 h. inhibition, % at 12.5 µM. 360,000 tested, 0.52% active;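 active means mean inhibition of at least 75% with every replicate also reaching 75%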
ABHD5 PLIN5 PPI = ABHD5-PLIN5 interaction inhibitors, primary screen, cell lysate, split luciferase complementation, luminescence; Perilipin-5 (Homo sapiens) + 1-acylglycerol-3-phosphate O-acyltransferase ABHD5 (Homo …; Split G. princeps luciferase complementation, 4 h; inhibition, % at 4 µM; 360,000 tested, 0.78% active;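 active means inhibition above the mean inhibition across every tested compound plus 3 SD, cut at about 22% in these data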
Target sequence (Q00G26 whole entry, looked up): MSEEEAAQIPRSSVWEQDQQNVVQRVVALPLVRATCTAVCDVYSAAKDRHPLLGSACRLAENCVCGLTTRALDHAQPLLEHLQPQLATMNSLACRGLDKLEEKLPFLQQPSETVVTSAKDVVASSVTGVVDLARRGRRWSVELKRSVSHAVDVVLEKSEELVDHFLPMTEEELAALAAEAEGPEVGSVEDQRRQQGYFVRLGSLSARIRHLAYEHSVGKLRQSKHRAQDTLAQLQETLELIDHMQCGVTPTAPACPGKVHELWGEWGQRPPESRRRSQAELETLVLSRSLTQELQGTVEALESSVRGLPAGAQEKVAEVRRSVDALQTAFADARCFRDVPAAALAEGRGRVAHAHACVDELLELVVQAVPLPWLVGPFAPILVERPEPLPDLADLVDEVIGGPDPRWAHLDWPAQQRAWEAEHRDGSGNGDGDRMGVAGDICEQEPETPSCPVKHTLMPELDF
Target sequence (Q8WTS1 whole entry, looked up): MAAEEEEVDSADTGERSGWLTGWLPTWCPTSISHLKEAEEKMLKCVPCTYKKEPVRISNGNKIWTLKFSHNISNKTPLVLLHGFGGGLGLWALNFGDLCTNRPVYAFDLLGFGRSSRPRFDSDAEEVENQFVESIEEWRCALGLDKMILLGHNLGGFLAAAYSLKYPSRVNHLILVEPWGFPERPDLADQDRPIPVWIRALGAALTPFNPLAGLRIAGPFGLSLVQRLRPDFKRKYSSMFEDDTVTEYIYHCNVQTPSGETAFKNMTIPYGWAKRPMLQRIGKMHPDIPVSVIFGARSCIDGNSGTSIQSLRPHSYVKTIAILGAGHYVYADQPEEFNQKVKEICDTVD
PAX8 inh HTS = inhibitors of PAX8-driven TPO luciferase reporter, primary screen, RMG-I cells, single concentration; SteadyGlo, 24 h; inhibition, % at 12.6 µM; 360,000 tested, 1.2% active;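 active means mean replicate inhibition at least 60% with every replicate also reaching 60%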;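 further: luciferase light reporting Pax8 driven TPO promoter activity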
EWS-Fli inh = EWS/Fli-driven NR0B1 reporter inhibitors, primary screen, A673 cells, NR0B1 luciferase, luminescence, MLPCN library; viability-normalised; inhibition, % at 12.6 µM; 350,000 tested, 0.67% active;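 active means mean inhibition of at least 50% after viability correction, with every replicate also passing that limit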;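 further: firefly luciferase signal divided by Alamar Blue viability fluorescence both relative to DMSO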
MITF TRPM1 inh = inhibitors of MITF-dependent TRPM1 promoter reporter, primary screen, cell-based, SK-MEL-5, single point, luciferase | SK-MEL-5 TRPM1 promoter luciferase, 24 h | inhibition, % at 12.5 µM | 330,000 tested, 0.83% active;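 active means mean inhibition across replicates of 60% or more, whatever share of single replicates reaches that level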
A number is an active result; . = inactive; / = not tested or not shown.

SMILES	Peg3 promoter	Shn3 inh set2	ABHD5 PLIN5 PPI	PAX8 inh HTS	EWS-Fli inh	MITF TRPM1 inh
CCOc1cc(/C=N\NC(=O)Cc2ccccc2)ccc1OCC(=O)Nc1ccc(C)c(C)c1	.	.	.	/	/	64.0
NC(=O)c1cccc(-c2cnc(N)c(C(=O)c3cccnc3)n2)c1	62.2	.	.	/	/	61.3
C[C@@H]1CN([C@@H](C)CO)C(=O)c2cc(NC(=O)Nc3cccc4ccccc34)ccc2O[C@@H]1CN(C)CC1CCCCC1	/	/	/	/	77	/
C[C@H](CO)N1C[C@H](C)[C@@H](CN(C)Cc2ccc(Cl)c(Cl)c2)OCCCC[C@H](C)Oc2ccc(NC(=O)Nc3ccccc3)cc2C1=O	/	/	/	87	.	/
Cc1ccccc1NC(=O)CN1CCN(C(=O)c2ccco2)CC1	53	.	.	.	/	.
CO[C@H]1CN(C)C(=O)c2cc(NC(=O)Nc3c(C)noc3C)ccc2OC[C@@H](C)N(CCC(F)(F)F)C[C@@H]1C	/	/	/	/	.	/
O=C(O)c1ccc(Cn2cc(/C=C\[N+](=O)[O-])c3ccccc32)o1	.	.	.	.	.	.
O=[N+]([O-])c1ccc(/C=N/NC(=S)Nc2ccc(Cl)cc2Cl)s1	60	.	.	92	.	.
N=c1c(C(=O)NC2CCCC2)cc2c(=O)n3ccccc3nc2n1Cc1ccccc1	.	.	.	.	/	.
CC1C(=O)N(Cc2cn(CCC3OCCCO3)nn2)CCS(=O)(=O)N1Cc1ccc(-c2ccc(Cl)c(Cl)c2)cc1 (stereo not drawn)	.	92	.	.	.	/
O=c1c2c(-c3ccco3)csc2nc(SCc2cn3cccnc3n2)n1-c1ccccc1	.	.	48	/	/	.
CCCCC1(Cc2cccc([N+](=O)[O-])c2)C(=O)N(c2ccccc2)N(c2ccccc2)C1=O	52	.	.	.	/	.
C[C@H]1CN([C@@H](C)CO)S(=O)(=O)c2ccc(C#CCN(C)C)cc2O[C@H]1CN(C)C(=O)C1CCC1	/	/	/	/	.	/
CCCNC(=O)C[C@@H]1CC[C@@H]2[C@H](COc3ccc(NS(=O)(=O)CC)cc3C(=O)N2C)O1	/	/	/	.	.	/
COC(=O)[C@@H]1[C@@H](CO)[C@@H]2Cn3c(ccc(-c4cccc(OC)c4)c3=O)[C@@H]2N1CC1CC1	/	/	/	.	.	/
Cc1ccc(CNS(=O)(=O)c2ccc(-c3cnc(C4CC4)o3)cc2)cc1	.	.	.	.	.	.
CCC(=O)N1[C@@H]2c3ccc(C4=CCCCC4)c(=O)n3C[C@H]1[C@H](CO)[C@H]2C(=O)N[C@H](C)c1ccccc1	/	/	/	/	.	/
O=C(NCC[C@H]1CC[C@@H](NS(=O)(=O)Cc2ccccc2)[C@H](CO)O1)C1CCC1	/	/	/	.	.	/
CO[C@@H]1CN(C)C(=O)c2ccc(NC(=O)C3CCCC3)cc2OC[C@@H](C)N(CCC(F)(F)F)C[C@@H]1C	/	/	/	/	.	/
COC(=O)[C@H]1[C@H](CO)[C@H]2Cn3c(ccc(-c4cccc(F)c4)c3=O)[C@H]2N1CC1CCCC1	/	/	/	.	.	/
C[C@@H]1CN([C@@H](C)CO)S(=O)(=O)c2ccc(C3=CCCC3)cc2O[C@H]1CN(C)C(=O)C1CCCCC1	/	/	/	/	.	/
C[C@@H]1CCCCO[C@@H](CN(C)C(=O)c2ccccc2)[C@H](C)CN([C@@H](C)CO)C(=O)c2cc(NC(=O)Nc3ccccc3)ccc2O1	/	/	/	.	.	/
CN1C(=O)c2cc(NC(=O)c3cccc(Cl)c3)ccc2OC[C@H]2O[C@H](CC(=O)NC3CCCCC3)CC[C@@H]21	/	/	/	70	.	/
C[C@@H]1CCCCO[C@H](CN(C)C)[C@H](C)CN([C@H](C)CO)C(=O)c2cc(NC(=O)Nc3cccc4ccccc34)ccc2O1	/	/	/	84	.	/
COC(=O)c1cn(-c2ccccc2)nc1-c1ccc(OC)cc1	.	.	.	.	.	.
SMILES	Peg3 promoter	Shn3 inh set2	ABHD5 PLIN5 PPI	PAX8 inh HTS	EWS-Fli inh	MITF TRPM1 inh
NC(=S)N/N=C/c1ccc(C(F)(F)F)cc1	.	.	.	.	.	.
Cc1ccc2[nH]cc(C(=O)CCl)c2c1	108	.	.	.	.	.
COc1cc(OC)c(OC)cc1/C=C1\CCC/C(=C\c2cc(OC)c(OC)cc2OC)C1=O	72	.	.	.	.	.
CCCC(O)(c1ccc(Cl)cc1)C(CN1CCOCC1)c1ccccc1 (stereo not drawn)	57.3	.	.	.	.	.
Cc1c(C(=O)N(Cc2cccc(Br)c2)C2CCS(=O)(=O)C2)oc2ccccc12 (stereo not drawn)	.	86.4	.	.	.	.
N#C[C@H]1[C@H](c2ccc(-c3ccccc3F)cc2)[C@H](CO)N1C(=O)c1ccccn1	/	/	/	.	.	/
COc1ccccc1-c1cc(C(F)(F)F)nc(S(=O)(=O)CCCC(=O)N2CCCCC2C)n1 (stereo not drawn)	110	97	.	.	/	91
Cn1nc(C(C)(C)C)cc1C(=O)NCc1ccc2c(c1)OCO2	.	90	.	.	/	.
COc1cccc(S(=O)(=O)Nc2ccc3c(c2)[C@@H]2C[C@H](CC(=O)NCc4ccc(Cl)cc4)O[C@H](CO)[C@@H]2O3)c1	/	/	/	.	.	/
CCOC(=O)C1=CN(Cc2cccc(-c3cccnc3)c2)S(=O)(=O)N(C)C1C (stereo not drawn)	.	.	.	101.0	.	.
COc1cc(C2c3cc4c(cc3OC(NCCc3ccccc3)C2C)OCO4)cc(OC)c1OC (stereo not drawn)	.	.	.	.	54	.
CCN(Cc1ccc2c(c1)OCO2)C(=O)/C=C/c1cccc(Br)c1	.	.	.	.	.	.
Cc1ccc(N(C)S(=O)(=O)c2ccc(-c3cnc(C4CC4)o3)cc2)cc1	.	.	.	.	51.9	.
COc1ccc(C(=O)Cn2c(C)nc([N+](=O)[O-])c2Br)cc1	.	.	.	.	.	.
O=C(Nc1ccccc1C(=O)Nc1nnc(C(F)(F)F)s1)c1ccccc1Cl	.	.	.	63	.	.
CC=Cc1ccc2n(c1=O)C[C@H]1[C@H](CO)[C@@H](C(=O)N(C)C)[C@@H]2N1S(=O)(=O)c1ccccc1C (mixture of isomers)	/	/	/	.	.	/
CC(C)CC#Cc1cnc2c(c1)C(=O)N([C@@H](C)CO)C[C@H](C)[C@H](CN(C)C(=O)Cc1cccnc1)O2	/	/	/	/	.	/
COc1ccc(C2/C=C\CN(C(=O)c3ccc(C)cc3)[C@H](Cc3ccccc3)C(=O)N2Cc2ccc(F)cc2)cc1 (stereo partly drawn)	70	87	.	/	/	.
CCS(=O)(=O)N1CC2(CN(Cc3ccccc3OC)[C@H](CO)c3c2c2ccc(OC)cc2n3C)C1	/	/	/	/	.	/
CC[C@]12c3[nH]c4ccc(Cl)cc4c3CCN1C(=O)[C@@H](CC(=O)NCc1cccc(C(F)(F)F)c1)C[C@@H]2C(=O)N1CCN(C(=O)C2CC2)CC1	52	.	.	.	.	.
N#Cc1cnn2c1nc(N1CCCCC1)c1ccccc12	51	.	.	/	/	.
Cc1ccccc1-c1cnc2c(c1)C(=O)N([C@@H](C)CO)C[C@@H](C)[C@H](CN(C)Cc1ccncc1)O2	/	/	/	.	.	/
